Laboratory results: PubChem BioAssay (EPA / NIEHS)
Results filed as inconclusive are left out. Activity calls are given as the source filed them. Rule for the calls: active = hit-call score of the fitted dose curve at least 0.9, where 1 is the maximum; inconclusive = response in the unintended direction; inactive = score below 0.9.

Test: ACEA_ER_AUC_viability: ACEA Biosciences xCELLigence Real-Time Cell Analysis on Estrogen Receptor Agonism for Viability (AID 2283782);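 note: continuous compound exposure with impedance area under curve over 80 h; hit means loss of impedance signal meaning reduced cell growth or viability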
Protocol: ACEA_ER is a cell-based, single-readout assay that uses T47D, a human breast cell line, with measurements taken at 80 hours after chemical dosing in a 96-well plate, although TO2 (mc0.srcf) used a 384-well plate. Differences in plate size can be ignored given data normalization.ACEA_ER_AUC_viability is one of two assay component(s) measured or calculated from the ACEA_ER assay. It is designed to make measurements of real-time cell-growth kinetics, a form of growth reporter, as detected with electrical impedance signals by Real-Time Cell Electrode Sensor (RT-CES) technology.Data from the assay component ACEA_ER_AUC_viability was analyzed in the positive analysis fitting direction relative to DMSO as the negative control and baseline of activity. Using a type of growth reporter, loss-of-signal activity can be used to understand changes in the viability. Furthermore, this assay endpoint can be referred to as a secondary readout, because this assay has produced multiple assay endpoints where this one serves a viability function. To generalize the intended target to other relatable targets, this assay endpoint is annotated to the cell cycle intended target family, where the subfamily is cytotoxicity.
The xCELLigence system Multi-E-Plate stations were used to measure the time-dependent response to chemicals. Each compound was tested in an eight-point, 1:4 serial dilution series starting at a maximum final concentration of 100 uM. A maximum starting concentration of 0.5% DMSO was present in the 100 uM chemical samples and was diluted along with the test article dilution series. The screen was performed in biological duplicate using two separate, 96-well, E-Plates 96 for each dilution series (n = 2). Positive controls (MG132 and E2) and a negative control (assay media) were tested in quadruplicate on each testing plate. Then, 0.5% and 0.125% DMSO were tested in duplicates in each plate to serve as solvent controls for the 2 highest concentrations of testing compounds: 100 uM and 25 uM. Reference compounds were tested with 8 concentrations with 1:5 serial dilutions. All screening was carried out by ACEA Biosciences, Inc. (San Diego, CA). T-47D cells purchased from ATCC were maintained in RPMI1640 media supplemented with 10% characterized fetal bovine serum (FBS). Before screening, T-47D cells were preconditioned in assay medium: phenol red-free RPMI1640 supplemented with 10% charcoal-stripped FBS. Cells were then detached and seeded in E-Plates 96 in assay medium. After overnight monitoring of growth once every hour, compounds were added to […] cells and remained in the medium until the end of the experiment. Cellular responses were then recorded once every 5 min for the first 5 h, and once every hour for an additional 100 h.

SMILES	outcome	AC50
FC(F)(F)C(F)(F)C(F)(F)C(F)(F)C(F)(F)C(F)(F)C(F)(F)CCI	inactive	
O=S(=O)(Cl)C(F)(F)C(F)(F)C(F)(F)C(F)(F)C(F)(F)C(F)(F)C(F)(F)C(F)(F)F	inactive	
O=C1C=CC(=O)N1c1ccc(Cc2ccc(N3C(=O)C=CC3=O)cc2)cc1		25.1 µM (active)
NC(O)(C(F)(F)F)C(F)(F)F	inactive	
CO[Si](CCCOCC1CO1)(OC)OC (stereo not given)		76.8 µM (active)
OCCCCl	inactive	
CC(C)OC(=O)COc1ccc(Cl)cc1Cl		66.8 µM (active)
Cc1cc(O)c(C(C)(C)C)cc1C(C)(C)C		23.2 µM (active)
CCOC(C=C(C)CCC=C(C)C)OCC		11.3 µM (active)
CC(C)C(=O)OCc1ccccc1	inactive	
COc1ccccc1C=O	inactive	
CCCCCCCCn1sc(Cl)c(Cl)c1=O		1.99 µM (active)
C=CCOC(=O)CC(C)C	inactive	
Oc1ccc2c(c1)CCC2	inactive	
Cc1ccc2c(c1)OCC(=O)CO2	inactive	
COCCOCCC[Si](C)(O[Si](C)(C)C)O[Si](C)(C)C		79.6 µM (active)
O=S(=O)(O)c1ccc(Cl)cc1	inactive	
C=CC(=O)OCC(F)(F)C(F)(F)C(F)(F)C(F)(F)C(F)(F)C(F)(F)C(F)(F)C(F)F	inactive	
CCOCN(C(=O)CS(=O)(=O)O)c1c(C)cccc1CC	inactive	
OCCC(O)CO (stereo not given)	inactive	

SMILES	outcome	AC50
NC(=O)C(F)(F)C(F)(F)C(F)(F)C(F)(F)C(F)(F)C(F)(F)C(F)(F)F	inactive	
CCCCCCCC/C=C\CCCCCCCC(=O)N(C)CC(=O)O		83.4 µM (active)
C=C(C)CCCC	inactive	
Cc1cc(=O)[nH]c(C(C)C)n1	inactive	
C[Si](C)O[Si](C)C		50 µM (active)
O=S(=O)(O)CCC(F)(F)C(F)(F)C(F)(F)C(F)(F)F	inactive	
OCCCc1cccnc1	inactive	
CCCCC(CC)COC(=O)c1ccc(N(C)C)cc1 (stereo not given)		87.8 µM (active)
NC(=O)C(F)(F)C(F)(F)C(F)(F)F	inactive	
O=C(Cl)C(F)(F)C(F)(F)C(F)(F)C(F)(F)C(F)(F)C(F)(F)F	inactive	
Cc1cc(C)c(O)c(C(C)(C)C)c1		90.6 µM (active)
Cc1cccc(C)n1	inactive	
Cc1ccc(S(=O)(=O)C(I)I)cc1		4.22 µM (active)
c1ccc(C[P+](c2ccccc2)(c2ccccc2)c2ccccc2)cc1		83.7 µM (active)
Cc1cnccn1	inactive	
O=C(O)C(F)(F)C(F)(F)C(F)(F)C(=O)O	inactive	
CCCCCCCCCCCCC[N+](C)(C)Cc1ccccc1		7.37 µM (active)
CCCCCCCCCCCCCCCCC	inactive	
CCN(CCO)S(=O)(=O)C(F)(F)C(F)(F)C(F)(F)C(F)(F)C(F)(F)C(F)(F)C(F)(F)C(F)(F)F		20.2 µM (active)
CC1=CC2C3C=CC(C3)C2C1C (stereo not given)		50 µM (active)
